# Records with an inconclusive call do not appear. The source made the active and inactive calls. Calls follow the shape of the dose curve; as a rule, active = well fitted inhibition curve with a large enough effect; inconclusive = small, poorly fitted or top-dose-only effect; inactive = flat fitted curve, though single readings scatter. Where a SMILES comes first, the peptide text is derived from it. [ ]: non-standard residue; d: D form. ξ: configuration not given here. ξTyr(βOH) = NC(C(=O)O)C(O)c1ccc(O)cc1
# Assay: P-glycoprotein substrates identified in KB-8-5-11 adenocarcinoma cell line, qHTS therapeutic library screen (AID 1346987); also: nearly all actives have a fitted effect of over 65% in size
# Details: KB-8-5-11 (P-gp overexpressing) viability, CellTiter-Glo, 72 h; series mostly up to 44.5 µM; activity change, negative = cytotoxicity: at the top concentration
# In short: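 P-gp-mediated resistance screen: KB-8-5-11 cells treated 72 h with compounds in dose-response. CellTiter-Glo viability.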
# % is scaled to controls: 0 for no effect and ±100 for the full control effect; potency is read from the fitted curve at half-maximal effect.
Compound,outcome,"activity change, negative = cytotoxicity",Potency
COc1ccc(NC(=O)c2ccc(-c3ccc(C(N)=O)cc3C)cc2)cc1N1CCN(C)CC1,inactive,–,–
CC1(C)CC[C@]2(C(=O)O[C@@H]3O[C@H](CO)[C@@H](O)[C@H](O)[C@H]3O)CC[C@]3(C)C(=CCC4[C@@]5(C)CC[C@H](O[C@H]6O[C@H](CO)[C@@H](O)[C@H](O[C@@H]7O[C@H](CO)[C@@H](O)[C@H](O)[C@H]7O)[C@H]6O)C(C)(C)C5CC[C@]43C)[C@@H]2C1 (stereo partly drawn),–,4.26% [at 9.29 µM] (inactive),–
Cc1ccc(Cl)cc1N(CC(=O)Nc1c(F)cccc1F)S(C)(=O)=O,–,-1.26% (inactive),–
Cc1ccc(Nc2nnc(-c3ccc([N+](=O)[O-])cc3)o2)cc1Cl,–,-7.62% (inactive),–
COc1cc([C@H]2OC[C@](O)(Cc3ccc(O[C@@H]4O[C@H](CO)[C@@H](O)[C@H](O)[C@H]4O)c(OC)c3)[C@@H]2CO)ccc1O,–,1.08% [at 17.3 µM] (inactive),–
COc1ccc(/C=C/C(=O)O[C@@H]2[C@@H](O[C@@H]3O[C@H](CO)[C@@H](O)[C@H](O)[C@H]3O)[C@@H](O)[C@H](O[C@H]3C4C=CO[C@@H](O[C@@H]5O[C@H](CO)[C@@H](O)[C@H](O)[C@H]5O)C4[C@@]4(CO)O[C@@H]34)O[C@H]2C)cc1 (stereo partly drawn),–,2.62% [at 9.29 µM] (inactive),–
C=C(CC/C=C(\C)C(=O)O)C1(O)CC=C(C)CC1 (stereo not drawn),inactive,–,–
COC(=O)CCC1(C)C(C(C)(C)O)C(O)CC2(C)Oc3c(C)c4c(c(OC)c3CC21)C(=O)OC4 (stereo not drawn),inactive [at 17.3 µM],–,–
O=C(O)CCc1cccc(O)c1O[C@@H]1O[C@H](CO)[C@@H](O)[C@H](O)[C@H]1O,inactive,–,–
N[C@@H](CCNCc1ccc(Cl)cc1)C(=O)N1CCCCC1,–,9.84% (inactive),–
COc1ccc(C(=O)NCc2cc(C(C)C)no2)cc1OC1CCN(C)CC1,inactive,–,–
FC(F)(F)c1nnc2c(Sc3ccccc3)nc3ccc(Cl)cc3n12,–,–,4.61 µM (active)
CC1=CCC[C@@H]2[C@](CCc3ccoc3)(C(=O)O)[C@H](C)CC[C@@]12C,–,3.84% (inactive),–
CCC(C)C(N)C(=O)NCCN1CCOCC1 (stereo not drawn),–,0.0236% (inactive),–
CC1=CC(=O)C(=C(C)C)CC2C(C)(O)CCC12O (stereo not drawn),–,0.343% (inactive),–
C/C=C/C(=O)OC1/C=C/C(O)C(OC(C)=O)CCC(=O)OC1C (stereo not drawn),–,2.79% (inactive),–
CC1=CCC(O)C2(C)CCC3C(C)C(=O)OC3C12 (stereo not drawn),–,-0.961% (inactive),–
CC1=CC2=C(C)C(=O)[C@](C)(O)[C@H](O)C2=CO1,inactive,–,–
C=C1C(O)CC2C(C(=O)O)=COC(OC3OC(CO)C(O)C(O)C3OC(=O)/C=C\c3ccc(O)cc3)C12 (stereo not drawn),inactive [at 17.3 µM],–,–

Compound,outcome,"activity change, negative = cytotoxicity",Potency
CC1(C)CC2C3=CCC4[C@@]5(C)CC[C@H](OC6OCC(O)C(OC7OC(CO)C(O)C(O)C7O)C6O)C(C)(C)C5CC[C@@]4(C)[C@]3(C)C[C@H](O)[C@@]2(CO)[C@H](OC(=O)c2ccccc2)C1 (stereo partly drawn),–,-4.21% [at 9.29 µM] (inactive),–
CC(C)C1NC(=O)CNC(=O)C2CCCN2C(=O)C(Cc2c[nH]c3ccccc23)NC(=O)CNC(=O)C(C(O)c2ccc(O)cc2)NC(=O)CNC1=O (stereo not drawn) (cyclo(G[ξTyr(βOH)]GWPGV); configuration not given here),inactive [at 17.3 µM],–,–
COc1cc(C2Oc3c(OC)cc(/C=C/C(=O)OC4CC(O)(C(=O)O)CC(O)C4O)cc3C2CO)ccc1O (stereo not drawn),inactive [at 17.3 µM],–,–
CC[C@H](NC(=O)c1c(O)c(-c2ccccc2)nc2ccccc12)c1ccccc1,–,-21% (inactive),–
CC(C)=C1CC2[C@](C)(CC[C@@H](OC(=O)C3(C)OC3C)[C@@]2(C)O)CC1=O (stereo partly drawn),inactive,–,–
CNC(=O)c1ccc2c(c1)CCO[C@H]2CCN1CCN(c2ccc(C(N)=O)cc2)CC1,inactive,–,–
O=C(/C=C/c1ccc(O)cc1)O[C@H]1[C@H](OC2CCCCC2O)O[C@H](CO)[C@@H](O)[C@@H]1O (stereo partly drawn),–,0.679% [at 17.3 µM] (inactive),–
CC1(C(=O)O)CCCC2(C)C3CC4C5CC3(CCC12)CC45C (stereo not drawn),–,1.72% (inactive),–
CCC(C)/C=C(C)/C=C/C1=CC2=C(Cl)C(=O)C(C)(OC(C)=O)C(=O)C2=CN1C(CCCN=C(N)N)C(=O)O (stereo not drawn),inactive [at 17.3 µM],–,–
C=C1CC[C@@]2(OC1)O[C@H]1CC3C4CC=C5C[C@@H](O[C@@H]6O[C@@H](C)[C@H](O)[C@@H](O)[C@H]6O)C[C@@H](O[C@@H]6O[C@H](C)[C@H](O)[C@H](O)[C@H]6O[C@@H]6O[C@@H](C)[C@H](O)[C@@H](O)[C@H]6O)[C@]5(C)C4CC[C@]3(C)[C@H]1[C@@H]2C (stereo partly drawn),–,5.67% [at 9.29 µM] (inactive),–
CC1OC(OC2CCC3(C)C(CCC4(C)C3C=CC35OCC6(CCC(C)(C)CC63)CCC45C)C2(C)CO)C(OC2OC(CO)C(O)C(O)C2O)C(O)C1OC1OC(CO)C(O)C(O)C1O (stereo not drawn),–,2.86% [at 9.29 µM] (inactive),–
C=C1CCC[C@]2(C)CC[C@@](O)(C(=C)C(=O)O)C[C@@H]12,–,-12.1% (inactive),–
O=C(O)CC/C=C\C[C@H]1CO[C@@H](c2ccccc2Cl)O[C@H]1c1ccccc1O,–,6.55% (inactive),–
O=C(C1OC1/C=C/c1ccc2c(c1)OCO2)N1CCCCC1 (stereo not drawn),inactive,–,–
C=C1C(=O)O[C@@H]2CC(C)=C([C@@H](C)CCCOC(C)=O)[C@@H](O)[C@H]12,–,2.89% (inactive),–
CCC1=C(C)C(=O)C(C)CC12C(=O)CCC2C(=O)O (stereo not drawn),inactive,–,–
CC[C@@H]1[C@H]2CCCCN3C(=O)C[C@H]([C@@H]4[C@H]1OC(=O)[C@H]4C)[C@@H]23,–,6.73% (inactive),–
C=C1C(O)C(OC(=O)c2ccccc2)C2C(C)(C(=O)O)CCCC2(C)C1CC/C(C)=C\CO (stereo not drawn),–,5.05% [at 17.3 µM] (inactive),–
COC(=O)C(CC1(O)c2ccccc2N2C(=O)C(CC(C)C)NC21)n1cnc2ccccc2c1=O (stereo not drawn),inactive [at 17.3 µM],–,–

# — PubChem BioAssay (NCATS)
